Most compounds without a hit are left out; they make up all but 15% or so of the library.
HCMV inh = human cytomegalovirus inhibition; HFF cells, HCMV-luciferase reporter, 72 h; hits give low values; activity change, negative = inhibition, % at 57.5 µM; actives 4.5% (n = 410,000); in the data active means activity change below about -60%; inconclusive means no clear call, values can overlap the other calls; inactive means above about -39%; further: on the % scale 0 is the no-effect control and ±100 the full control effect
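Steps: HFFs plated, 16 h 37C; compounds added; HCMV-luciferase added to MOI 1 PFU/cell; 72 h 37C; OneGlo reagent, 5 min room temperature; luminescence read, normalized to controls.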
HCV inhibitor = HCV inhibition | actives 3.4% (n = 340,000) | AID 651820 | Potency, µM (highest dose often 41.8 µM), without a hit: at the highest dose activity change, negative = inhibition, hits mostly inhibitors | Huh7.5.1 HCVcc-Cre infection, luciferase reporter, 44 h; further: potency means the concentration at half of the fitted maximal effect; on the % scale 0 is the no-effect control and ±100 the full control effect
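1,000 cells/well; 4 h culture; + compound; + HCVcc-Cre (~0.5 moi); 44 h; luciferase substrate, RT 15 min; read 15 sec.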
Pf growth 96h = P. falciparum growth inhibition at 96 hours; P. falciparum luciferase reporter growth, 96 h; Potency, µM (highest dose often 28.7 µM), for the others: at the top dose activity change, negative = inhibition, actives largely listed as inhibitors; actives 6.9% (n = 320,000); AID 504834; further: potency means the concentration at half of the fitted maximal effect; on the % scale 0 is the no-effect control and ±100 the full control effect
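Two-generation exposure (96 h) targets delayed-death phenotype. Reporter parasites carrying integrated firefly luciferase, in red cells at 2% hematocrit and 0.05% parasitemia final, kept at 37 C, 5% CO2; luminescence loss indicates inhibition.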
Pf growth 48h = P. falciparum growth inhibition at 48 hours (one generation); P. falciparum luciferase growth in erythrocytes, 48 h; Potency, µM (highest dose often 28.7 µM), without a hit: at the top dose activity change, negative = inhibition, hits mostly inhibitors; actives 5.9% (n = 310,000); AID 504832; further: potency means the concentration at half of the fitted maximal effect; on the % scale 0 is the no-effect control and ±100 the full control effect
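Parasite viability was followed by luminescence of a genomically integrated firefly luciferase. Cultures held 0.1% parasitemia at 2% hematocrit (final), incubated under 5% CO2 at 37 C.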
SARS PLpro yeast = inhibitors of SARS-CoV papain-like protease in yeast. S. cerevisiae expressing SARS-CoV PLpro, growth rescue. Potency, µM (doses to about 32.9 µM), without a hit: at the highest dose activity, positive = growth rescue, most hits filed as activators. actives 0.19% (n = 330,000); calls by dose curve; further: potency means the concentration at half of the fitted maximal effect; 0% is about no effect; nearly all actives have a fitted effect of over 55% in size
Sm TGR inh = blocks Schistosoma mansoni thioredoxin glutathione reductase; Q962Y6; purified TGR, DTNB reduction, TNB absorbance 405 nm; Potency, µM (highest dose often 114 µM), inactives show top-dose activity change, negative = inhibition, usual class: inhibitors; actives 3% (n = 360,000); AID 485364; further: potency means the concentration at half of the fitted maximal effect; on the % scale 0 is the no-effect control and ±100 the full control effect; nearly all actives have a fitted effect of over 60% in size
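TGR 20 nM + NADPH 100 uM (dispensed conc.), cpd preinc 15 min RT; start with NADPH (500 uM addition) then DTNB (15 mM addition). Kinetic TNB absorbance, 405 nm filter. Four-parameter Hill fit across titration.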
Starred values were filed as active, the others as inactive; ? = inconclusive; / = no result shown; [ ] = remark or other dose. Unless noted, the call rests on the fitted dose curve; in most records, active means well fitted curve in the direction sought with a large enough effect; inconclusive means small, poorly fitted or top-dose-only effect, or another doubt; inactive means no such curve, though single readings can be large; an effect the other way counts as inactive or inconclusive.

SMILES | HCMV inh | HCV inhibitor | Pf growth 96h | Pf growth 48h | SARS PLpro yeast | Sm TGR inh
Cc1ccc(N(CC(=O)NC2CCCC2)C(=O)c2ccc(C)s2)cc1 | -5 | 11µM* | -4% | -20% | 0% | /
COc1cc(NS(=O)(=O)c2ccc(NC(=S)NC(=O)c3ccco3)cc2)ncn1 | -21 | 8% | -23%[1.15 µM] | 2% | -2% | 40µM*
O=C(Cn1cnc2cc([N+](=O)[O-])ccc2c1=O)NC1CCS(=O)(=O)C1 (stereo unspecified) | 24 | 9% | 27% | -18% | 1% | 49%
CCN=c1scc(-c2ccco2)n1/N=C/c1ccc(OC)c(O)c1 | 45 | -17% | 119% | 17% | / | ?
CCN/N=C(\Cc1nc2ccccc2[nH]1)c1ccccc1 | 24 | 4% | ? | 10µM* | 2% | -7%
CN1C(=O)c2ccc(S(=O)(=O)c3ccc(C(=O)O)cc3)cc2C1=O | -13 | 15% | 30% | 17% | 9% | 0%
O=c1[nH]c2ccccc2n1C1CCN(C(c2cccc3ccccc23)c2nnnn2-c2ccc3c(c2)OCCO3)CC1 (stereo unspecified) | -76* | / | / | / | / | /
Cc1ccc2nc(NC(=O)c3ccc(OCC4CCCO4)cc3)sc2c1 (stereo unspecified) | -84* | 8.9µM* | ? | -52% | 8% | 3%
Cc1ccccc1-c1cc(C(=O)NCc2ccco2)n(CC2CC(c3cccnc3)=NO2)n1 (stereo unspecified) | 2 | ? | ? | ? | -5% | 18µM*
NC(=O)NC(=O)CSc1nnc(-c2ccco2)n1Cc1ccccc1 | 16 | 6% | 36% | 5% | 0% | 0%
NS(=O)(=O)c1cc(C(=O)N=Nc2c(O)[nH]c3ccccc23)ccc1Cl | -29 | -16% | 1.5µM* | 10µM* | 0% | 11%
CCn1c(SCC(=O)N2CCCCCC2)nc2c(c1=O)SCC2 | 12 | / | 5.9µM* | -10% | 23% | 1%
COc1ccc(S(=O)(=O)N(C)C)cc1NC(=O)CCCSc1ccccc1 | -12 | 1% | ? | ? | -1% | -1%
C/C(CC(=O)NCc1ccco1)=N\NC(=O)c1ccc([N+](=O)[O-])cc1Cl | 3 | 6% | 4% | -1% | -3% | -3%
Nc1nc(Cl)cc(N2CCCC2)n1 | 131 | 21% | 7.4µM* | 0% | 0% | 9%
Cn1cc(CNCc2ccccc2OCC(O)CN2CCc3ccccc3C2)cn1 (stereo unspecified) | -40 | 11µM* | -10% | ? | 1% | -23%
CC(=O)NCCNc1nc2cc(-c3cscc3C)sc2c(=O)n1C | 16 | / | / | / | / | /
CCCCC[C@H](O)/C=C/[C@H]1C=CC(=O)[C@@H]1C/C=C\CCCC(=O)O | / | -14%[8.37 µM] | 4% | -4% | 23% | 40µM*
Cc1cc(-c2ccc(S(=O)(=O)Nc3cc(Cl)ccc3C)s2)on1 | 0 | / | / | / | / | 3%
CN1C[C@@H]2C(c3ccc(C(F)(F)F)cc3)C3(c4ccccc4)CC2(C3)[C@H]1c1ccccc1 (stereo partly specified) | 2 | 22% | ? | ? | 0% | -8%
O=C1NC(=O)C2(Cc3ccccc3N3CCCC32)C(=O)N1 (stereo unspecified) | 3 | 10% | -46% | / | -2% | -28%
CCc1ccc(-c2cc(C(=O)N3N=C(C(F)F)CC3(O)C(F)F)c3ccccc3n2)cc1 (stereo unspecified) | -87* | ? | ? | ? | -33% | 9%
COc1ccccc1/C=C/C(=O)NCC(=O)N/N=C/c1ccccc1 | 2 | -13% | 29% | 5% | -5% | -2%
O=C(Cn1c(=O)oc2cc(S(=O)(=O)N3CCCCC3)ccc21)NCc1ccc(F)cc1 | -12 | / | / | / | / | -8%
O=C(Nc1c(F)cccc1F)c1cnc(N2CCN(c3ccccn3)CC2)c2ccccc12 | ? | 13µM* | ? | ? | -7% | -22%
SMILES | HCMV inh | HCV inhibitor | Pf growth 96h | Pf growth 48h | SARS PLpro yeast | Sm TGR inh
C/C=C(\C)CN1CCC(Oc2ccc(C(=O)NCc3ccccn3)cc2)CC1 | 11 | 8% | -26% | -10% | / | -1%
O=C(NCc1ccc(Cl)cc1)c1cc2ccccc2o1 | -21 | / | / | / | / | 2%
Cc1ccc(CN(CC(O)COc2cccc3[nH]cc(C)c23)C(C)(C)C)cc1 (stereo unspecified) | ? | ? | 10µM* | 10µM* | 6% | -4%
OCC1CCCCN1CCNCc1cn[nH]c1-c1cccc2ccccc12 (stereo unspecified) | -35 | -9% | 4% | 0% | 1% | -32%
CC(O)CN(C)CC/C=C1/c2ccccc2CSc2ccccc21 (stereo unspecified) | -37 | ? | ? | ? | -13% | -15%
Cc1cc(C)cc(NC(=O)Cn2c(=O)oc3cc(S(=O)(=O)N4CC(C)CC(C)C4)ccc32)c1 (stereo unspecified) | ? | -7% | ? | / | 9% | 1%
CCOC(=O)NC(O)C(=O)c1cccs1 (stereo unspecified) | 17 | 16% | 5.2µM* | 8% | -9% | 0%
O=C(NCCCN1CCOCC1)c1cc(-c2ccc(Cl)c(Cl)c2)on1 | -32 | 13µM* | 336% | ? | 0% | -9%
O=C(CSc1nc2c([nH]c3ccccc32)c(=O)n1-c1ccccc1)N1CCOCC1 | 23 | ? | -4% | -10% | -7% | -8%
CCN(CC)c1ccc(C2Nc3cccc4cccc(c34)N2)c(O)c1 | 46 | 11µM* | -21% | 3.7µM* | -8% | 22µM*
COC(=O)c1cccc(NC(=O)Nc2ccc(Cl)cc2)c1 | -67* | ? | -41% | 166% | -1% | 7%
CS(=O)(=O)Nc1ccccc1C(=O)Nc1cc(Cl)cc(Cl)c1 | -103* | ? | 8% | / | 22% | -2%
Nc1c(S(=O)(=O)c2cccc(Cl)c2)c2nc3ccccc3nc2n1/N=C/c1ccc(O)c(O)c1 | / | / | -16% | 7.4µM* | -2% | -21%
CCc1nc2c(c(SC)nn2-c2ccccc2)c(N)c1C(=O)OC | -16 | -13% | ? | -3% | 0% | 7%
CCN1C(=O)c2ccccc2S(=O)c2ccc(C(=O)N3CCN(c4cccc(Cl)c4)CC3)cc21 (stereo unspecified) | -15 | / | / | / | / | 12%
Cc1c(C(=O)NCc2ccccc2CN2CCCC2)oc2c(F)cccc12 | -14 | -15% | ? | 13µM* | -38% | -9%
COc1ccccc1N1CN(S(=O)(=O)c2ccc(C)cc2)c2nc3ccccc3nc21 | 61 | -5% | / | / | 1% | /
CCC(=O)Nc1ccc(Cl)c(NC(=S)NC(=O)COc2ccc(Cl)cc2)c1 | 5 | 8% | 1.9µM* | 33% | 3% | -8%
Cc1ccc(C(=O)CSc2nnc(-c3ccco3)n2CC2CCCO2)cc1 (stereo unspecified) | -7 | 14% | ? | 1% | -3% | 20µM*
Cc1ccc(NC(=O)COc2cccc(Oc3ccccc3)c2)cc1S(=O)(=O)N1CCOCC1 | -17 | 3.2µM* | ? | 10µM* | 5% | 2%
CC1CCC2(CC1)NC(=O)N(CC(=O)N(Cc1ccccc1)C(C)(C)C)C2=O (stereo unspecified) | -7 | -11% | -1% | 19% | 2% | -1%

Assay outcomes as filed in PubChem BioAssay.
